In a collection of fitness landscapes (doi:10.1038/s41467-024-54723-y):
Over roughly 18,000 sequences, “TetR repression strength (sort-seq, GFP reporter)” has its median near 0.23; the highest 2% begin near 0.68. This is one part of a sample in which the highest values are shown more often than they occur.

Each sequence was assayed against TetR (class B, Tn10) (UniProt P04483) (assay: TetR repression strength (sort-seq, GFP reporter) (relative to tetO2 = 1); higher = stronger repression). Conditions: E. coli.
Sequence of TetR (class B, Tn10) (P04483 whole entry): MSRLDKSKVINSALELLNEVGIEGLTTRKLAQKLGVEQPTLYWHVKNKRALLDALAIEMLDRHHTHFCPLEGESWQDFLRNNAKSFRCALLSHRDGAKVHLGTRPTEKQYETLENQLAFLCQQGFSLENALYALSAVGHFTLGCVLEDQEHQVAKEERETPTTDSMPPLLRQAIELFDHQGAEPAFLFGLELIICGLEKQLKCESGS
Summary of the method: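 Repression strength was calculated by subtracting the read-weighted mean bin from the top bin index plus one and dividing by the unaltered operator's value. The plasmid library was low-copy in E. coli SIG10-MAX, with eight randomized operator positions between a constitutive promoter and sfGFP and constitutive TetR. Cultures grew 5 h at 37 °C in LB containing 50 µg/mL chloramphenicol before 10^6 cells were sorted by FACS into 13 fluorescence bins, each sequenced on Illumina. Three independent transformations were averaged for members having ≥30 reads in all replicates and a CV ≤0.5.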

Sequence | TetR repression strength
TCCCTCTCAGTGCCAGAGA | 0.585
TCCCTATCAGTGGCAGAGA | 0.771
TCCCTAGGAGTAGGAGAGA | 0.268
TCCCTATAAGTAGGAGAGA | 0.228
TCCCTGTGAGTGACGGAGA | 0.115
TCCCTATGAGTTCCAGAGA | 1.01
TCCCGGCAAGTGCTTGAGA | 0.155
TCCCCTACAGTTCATGAGA | 0.189
TCCCGTACAGTCGGGGAGA | 0.698
TCCCTCGTAGTGGATGAGA | 0.206
TCCCAGCGAGTTAGAGAGA | 0.815
TCCCTAACAGTGGTAGAGA | 0.415
TCCCACTCAGTTATAGAGA | 0.661
TCCCAAACAGTTTGTGAGA | 0.0981
TCCCCTATAGTGGTAGAGA | 0.84
TCCCGAAGAGTTGTTGAGA | 0.233
TCCCGGTTAGTTGAGGAGA | 0.12
TCCCGTTGAGTATTTGAGA | 0.329
TCCCAGCGAGTAGAAGAGA | 0.334
TCCCGTGTAGTAAGGGAGA | 0.307
TCCCTTTAAGTAAGTGAGA | 0.247
TCCCTGGCAGTTTTTGAGA | 0.196
TCCCTCAGAGTGTTAGAGA | 0.248
TCCCGTCCAGTGTGTGAGA | 0.22
TCCCGAGTAGTGAGGGAGA | 0.242
TCCCTGTCAGTGCCAGAGA | 0.324

Sequence | TetR repression strength
TCCCGAGCAGTTAGAGAGA | 0.202
TCCCGGGCAGTGGGGGAGA | 0.347
TCCCTATCAGTGTAGGAGA | 0.484
TCCCGTTGAGTGTATGAGA | 0.181
TCCCCCGGAGTGGTTGAGA | 0.192
TCCCGCGCAGTGTAAGAGA | 0.222
TCCCTTGGAGTCATGGAGA | 0.307
TCCCGCTAAGTGATAGAGA | 0.69
TCCCCGGAAGTCTAGGAGA | 0.113
TCCCACAGAGTATGTGAGA | 1.24
TCCCAATCAGTTAGGGAGA | 0.146
TCCCCACTAGTAAATGAGA | 0.726
TCCCAGGCAGTTGAGGAGA | 0.216
TCCCTGGGAGTGTGTGAGA | 0.182
TCCCACAGAGTAATGGAGA | 0.108
TCCCGTAAAGTTCATGAGA | 1.21
TCCCGTCCAGTGCTGGAGA | 0.212
TCCCGCAGAGTTAGAGAGA | 0.5
TCCCAACGAGTAATGGAGA | 0.395
TCCCTATCAGTGGCCGAGA | 0.724
TCCCTACTAGTCCTCGAGA | 1.12
TCCCTGCTAGTAGGAGAGA | 0.415
TCCCGGTAAGTAGCTGAGA | 0.208
TCCCTCTCAGTAATAGAGA | 0.686
TCCCCCTGAGTCATTGAGA | 0.526
TCCCTTTAAGTGCGCGAGA | 0.764

Sequence | TetR repression strength
TCCCCGACAGTGACCGAGA | 1.08
TCCCATACAGTCGTAGAGA | 0.0752
TCCCCGCCAGTCCAGGAGA | 0.104
TCCCATCCAGTCAATGAGA | 0.0518
TCCCCTCGAGTGTGTGAGA | 0.125
TCCCAGGCAGTCCGTGAGA | 0.2
TCCCTAGGAGTACGCGAGA | 0.226
TCCCTTTCAGTTATAGAGA | 0.649
TCCCCTCTAGTGGCCGAGA | 0.17
TCCCGGGGAGTAGCTGAGA | 0.709
TCCCAACAAGTGTTCGAGA | 0.0254
TCCCGGTAAGTAACGGAGA | 0.201
TCCCTCGTAGTCTAAGAGA | 0.142
TCCCTTAGAGTCCTGGAGA | 0.0777
TCCCTGGAAGTGTTCGAGA | 0.277
TCCCATTAAGTGAGAGAGA | 0.478
TCCCTTTGAGTCTATGAGA | 0.804
TCCCACATAGTAAGTGAGA | 0.207
TCCCGCGTAGTCCGCGAGA | 0.172
TCCCTCTGAGTGGGTGAGA | 0.195
TCCCTTCGAGTGATTGAGA | 0.73
TCCCCTTCAGTAGCGGAGA | 0.344
TCCCGACCAGTATGCGAGA | 0.0346
TCCCATTTAGTCGCGGAGA | 0.755
TCCCGTTCAGTGAACGAGA | 0.617
TCCCTGGCAGTAGGGGAGA | 0.185

Sequence | TetR repression strength
TCCCAATGAGTGGGCGAGA | 0.238
TCCCATACAGTTGGAGAGA | 0.37
TCCCTGATAGTTTGAGAGA | 0.382
TCCCACTCAGTGATAGAGA | 0.701
TCCCACGGAGTCTGGGAGA | 0.0855
TCCCGTGGAGTGGCCGAGA | 0.159
TCCCTTAGAGTCTATGAGA | 0.159
TCCCTGTGAGTGAGAGAGA | 0.407
TCCCAGCGAGTCCAGGAGA | 0.27
TCCCGGGCAGTCGTCGAGA | 0.311
TCCCCAGTAGTCTGAGAGA | 0.0196
TCCCAGTTAGTTCGGGAGA | 0.0688
TCCCGGTAAGTAGGCGAGA | 1.05
TCCCCGTAAGTTCCTGAGA | 0.231
TCCCGATCAGTGCTAGAGA | 0.657
TCCCCAGGAGTGGTAGAGA | 0.189
TCCCTGTAAGTCAGCGAGA | 0.494
TCCCTTTAAGTCGACGAGA | 0.285
TCCCTTTGAGTGAATGAGA | 0.472
TCCCTACTAGTTACAGAGA | 0.0592
TCCCACTAAGTTATAGAGA | 0.672
TCCCTTATAGTCGCGGAGA | 0.142
TCCCGGTGAGTGAAAGAGA | 0.347
TCCCGTGCAGTGATAGAGA | 0.647
TCCCTATGAGTGAGCGAGA | 0.278
TCCCGGTGAGTTGTCGAGA | 0.355

Sequence | TetR repression strength
TCCCAGAGAGTGGAAGAGA | 0.148
TCCCTGTCAGTAATCGAGA | 0.535
TCCCCGTCAGTTTGCGAGA | 0.741
TCCCTAGCAGTTGTAGAGA | 0.509
TCCCGGTCAGTTCCTGAGA | 0.26
TCCCTTCAAGTGTCAGAGA | 0.303
TCCCGTGGAGTGTTCGAGA | 0.914
TCCCGCATAGTACGTGAGA | 0.273
TCCCCTAGAGTTGAGGAGA | 0.239
TCCCTGTTAGTGCTCGAGA | 1.15
TCCCGATAAGTGATAGAGA | 0.733
TCCCGATGAGTGTGGGAGA | 0.221
TCCCTAAAAGTGTAGGAGA | 0.131
TCCCACGAAGTAGGGGAGA | 0.104
TCCCTTTCAGTGAGAGAGA | 0.566
TCCCAGTGAGTGTCGGAGA | 0.183
TCCCGTTCAGTTTGTGAGA | 0.145
TCCCAACCAGTCATGGAGA | 0.159
TCCCTAACAGTAATAGAGA | 0.569
TCCCTCCTAGTGTGGGAGA | 0.194
TCCCTTCGAGTTCTGGAGA | 0.328
TCCCGGAGAGTTAATGAGA | 0.225
TCCCCTTCAGTCCCAGAGA | 1.12
TCCCTCAGAGTGGACGAGA | 0.314
TCCCGTCAAGTGCTTGAGA | 0.848
TCCCACTCAGTGCCAGAGA | 0.287

Sequence | TetR repression strength
TCCCTCACAGTCAGTGAGA | 0.302
TCCCTGTCAGTATAGGAGA | 0.0605
TCCCGAGAAGTGCCTGAGA | 0.178
TCCCTATCAGTGATAGAGA | 1
TCCCTGAAAGTGACGGAGA | 0.506
TCCCACCAAGTACAGGAGA | 0.186
TCCCTTGTAGTCATGGAGA | 0.687
TCCCATGGAGTACTGGAGA | 0.0311
TCCCTGCTAGTGGGGGAGA | 0.0729
TCCCATAAAGTTCAAGAGA | 0.224
TCCCCGAAAGTCATAGAGA | 0.452
TCCCATTCAGTATCGGAGA | 0.159
TCCCTGTCAGTCATAGAGA | 0.617
TCCCATTCAGTCCGCGAGA | 0.259
TCCCTATGAGTGGTAGAGA | 0.288
TCCCTAGAAGTGACGGAGA | 0.153
TCCCCGGGAGTGGGCGAGA | 0.993
TCCCTGGAAGTGCAAGAGA | 0.431
TCCCGTGAAGTACGCGAGA | 0.217
TCCCTAGTAGTTGTTGAGA | 0.308
TCCCTATAAGTCGTAGAGA | 0.503
TCCCTCTAAGTTGATGAGA | 0.795
TCCCTGTGAGTTCGAGAGA | 0.719
TCCCAGGCAGTGCTTGAGA | 0.113
TCCCATCTAGTCCGTGAGA | 0.174
TCCCCTTCAGTGGAGGAGA | 0.65

Sequence | TetR repression strength
TCCCCTATAGTACAGGAGA | 0.792
TCCCAATGAGTCAATGAGA | 0.207
TCCCTATCAGTTCTTGAGA | 0.539
TCCCATGCAGTTTGGGAGA | 1.07
TCCCAATGAGTAGGGGAGA | 0.0811
TCCCGCCGAGTGGACGAGA | 0.514
TCCCATTGAGTTCGGGAGA | 0.851
TCCCTAACAGTGATAGAGA | 0.816
TCCCCCCCAGTGGATGAGA | 0.232
TCCCCATTAGTATTCGAGA | 0.24
TCCCCACTAGTACGTGAGA | 0.363
TCCCCATTAGTACGTGAGA | 0.214
TCCCGGAAAGTCACAGAGA | 0.108
TCCCTTTTAGTCTATGAGA | 0.858
TCCCGACTAGTAACTGAGA | 0.613
TCCCTGTTAGTGCGGGAGA | 0.226
TCCCTTGAAGTCATTGAGA | 1.05
TCCCTGGCAGTGTGTGAGA | 0.164
TCCCGCGAAGTCAGAGAGA | 0.382
TCCCAGGGAGTTGACGAGA | 0.0614
TCCCGATAAGTGGCTGAGA | 0.523
TCCCCGCGAGTAGGGGAGA | 0.245
TCCCTCTCAGTTAGTGAGA | 0.339
TCCCTGTGAGTTGGTGAGA | 0.656
TCCCACCGAGTGAGAGAGA | 0.43
TCCCTATGAGTAAAAGAGA | 0.24

Sequence | TetR repression strength
TCCCTTAAAGTGCGCGAGA | 0.292
TCCCCCACAGTAAGAGAGA | 0.158
TCCCTGATAGTTCGAGAGA | 0.244
TCCCCTCGAGTCTGAGAGA | 0.89
TCCCTGCCAGTTCATGAGA | 0.0931
TCCCTTATAGTACAGGAGA | 0.103
TCCCAGCGAGTACGTGAGA | 0.134
TCCCTTCCAGTTCTGGAGA | 1.04
TCCCCTAAAGTGCGCGAGA | 0.266
TCCCTCTTAGTAAAAGAGA | 0.342
TCCCTTGGAGTTGAGGAGA | 0.465
TCCCAGGTAGTCGGCGAGA | 0.113
TCCCAGTGAGTTGGAGAGA | 0.303
TCCCCAGCAGTGCTTGAGA | 0.311
TCCCTTTGAGTAAATGAGA | 0.33
TCCCGCGGAGTGGCGGAGA | 0.119
TCCCCCGCAGTGCATGAGA | 0.385
TCCCGCTTAGTGAGGGAGA | 0.419
TCCCTAAAAGTCTACGAGA | 0.16
TCCCGATCAGTGCAGGAGA | 0.299
TCCCTTTCAGTTTCGGAGA | 0.422
TCCCTAAGAGTGGGCGAGA | 0.157
TCCCGTCCAGTCTGAGAGA | 0.152
